From PubChem BioAssay AID1224852 (National Center for Advancing Translational Sciences (NCATS), 2016)
Inconclusive results are not listed. Active and inactive are the calls of the source. Calls come from the whole dose curve; as a rule, active = well fitted curve in the direction sought with a large enough effect (not every such curve was filed as active); inconclusive = small, poorly fitted or top-dose-only effect, or effect the other way, or another doubt; inactive = no such curve, though single readings can be large or run the other way.

Assay: Cell viability assay for measurement of the protective activity of small molecules against cell death caused by Zika virus infection in human neural progenitor cells (hNPCs);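 note: 0% = ZIKV-infected cells without compound and 100% = uninfected cells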
Conditions: hNPC ZIKV-induced death protection, ATP luminescence, 72 h; series mostly up to 46.1 µM; protection, negative = more death: at the top concentration
Method in brief: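 Luminescent ATP content after 72 h ZIKV infection (2 FFU/cell) of hNPCs, compounds added 1 h before virus. Protection expressed as percent inhibition of the infection-induced drop in cell viability.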

| SMILES | protection, negative = more death |
| --- | --- |
| O=C(O)[C@@H](c1ccc(OCc2ccc3ccccc3n2)cc1)C1CCCC1 | -1.95% (inactive) |
| NC(=O)c1cccc2[nH]c(-c3ccc([C@H]4CCCN4)cc3F)nc12 | -66.1% (inactive) |
| Cc1ccc2c(n1)Oc1ccc(C(C)C(=O)OCC(=O)N(C)C)cc1C2 (stereo not drawn) | -34.7% (inactive) |
| Cc1ccc(O)c(N=Nc2ccccc2)n1 | -70.1% (inactive) |
| C[C@@H](O[C@H]1OCCN(Cc2n[nH]c(=O)[nH]2)[C@@H]1c1ccc(F)cc1)c1cc(C(F)(F)F)cc(C(F)(F)F)c1 | -76.8% (inactive) |
| c1ccc2[nH]c(-c3cscn3)nc2c1 | -20.6% (inactive) |
| CC1(C)Cc2c(sc(NC(=S)NC(=O)c3ccccc3)c2C(=O)O)CO1 | 2.37% (inactive) |
| CC(C(=O)O)c1ccc(C(=O)c2cccs2)cc1 (stereo not drawn) | 2.89% (inactive) |
| CCCCCCOc1ccccc1C(N)=O | 4.91% (inactive) |
| O=C(Nc1ccc(C(=O)O)c(O)c1)c1ccccc1 | 15% (inactive) |
| O=C1c2ccccc2C(=O)c2c(NCCc3ccc(O)cc3)ccc(NCCc3ccc(O)cc3)c21 | -66.2% (inactive) |
| Cc1c(C(=O)O)c(O)cc2c1C(=O)c1c(O)c([C@@H]3O[C@H](CO)[C@@H](O)[C@H](O)[C@H]3O)c(O)c(O)c1C2=O | -7.65% (inactive) |
| CCN1CCC(n2cc(CNc3cc(Cl)c4ncc(C#N)c(Nc5ccc(F)c(Cl)c5)c4c3)nn2)CC1 | -77.7% (inactive) |
| CCOC1OC(=O)C[C@H]1NC(=O)[C@@H]1CCCN1C(=O)[C@@H](NC(=O)c1ccc(N)c(Cl)c1)C(C)(C)C (stereo partly drawn) | 3.69% (inactive) |
| Oc1ccc(/C=C/c2cc(O)cc(O)c2)cc1 | -73.8% (inactive) |
| Cc1oncc1C(=O)Nc1ccc(C(F)(F)F)cc1 | -51.4% (inactive) |
| C[C@@H](N)c1ccc(C(=O)Nc2ccnc3[nH]ccc23)cc1 | -39.7% (inactive) |
| CN(C)c1cc(NC(=O)CNC(C)(C)C)c(O)c2c1C[C@@H]1C[C@H]3[C@H](N(C)C)C(=O)C(C(N)=O)=C(O)[C@@]3(O)C(=O)C1=C2O | -8.43% (inactive) |
